This passage reports composite z-score and z-score results from PubChem BioAssay.

Assay [1] has as its system Plasmodium falciparum Sir2 (PF13_0152, Sir2A). Description: Plasmodium falciparum Sir2A binding compounds – biochemical, small-molecule microarray, 635 nm fluorescence, primary screen (AID 1098).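 Further: score merges spot fluorescence intensity with its signal-to-noise ratio.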 Conditions: fluorescence 635 nm, higher = more signal.
Assay [2] can be described thus: probe aDKK1 binding to arrayed compounds – biochemical, biotinylated probe, 635/667 nm fluorescence, primary screen (AID 1099).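 Further: score merges 667nm spot fluorescence with signal to noise across triplicate slides.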 The settings on record: small-molecule microarray, higher = more signal.
Assay [3] can be described thus: probe aCHRDL2 binding to arrayed compounds – biochemical, biotinylated probe, 635/667 nm fluorescence, primary screen (AID 1100). The settings on record: small-molecule microarray, higher = more signal.
Assay [4] can be described thus: change in splice reporter luminescence, either direction, cell-based, HEK293, spliceosome inhibition project, primary screen (AID 1101).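 Further: HEK293 cells carrying a splicing-competent luciferase reporter gene; test concentration not given here.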 The settings on record: HEK293 splicing luciferase reporter, 24 h, higher = more signal, called active from +8 up or from −8 down.
Assay [5] addresses Fibroblast growth factor 10 (Homo sapiens) (UniProt O15520). Description: compounds binding fibroblast growth factor 10 – biochemical, small-molecule microarray, 635 nm fluorescence, primary screen (AID 1102). Conditions: FGF10 binding, fluorescence 635 nm, higher = more signal.
Assay [6] relates to glycogen synthase kinase-3 (GSK3A per assay name; protocol says GSK3B). Description: compounds binding glycogen synthase kinase-3 – biochemical, small-molecule microarray, 635 nm fluorescence, GSK3A, primary screen (AID 1103). Further: the record names both GSK3A and GSK3B. Conditions: fluorescence 635 nm, higher = more signal.
For assay [7], the target named is Epidermal growth factor receptor (Homo sapiens) (UniProt P00533). The experiment in a line: compounds binding epidermal growth factor receptor – biochemical, small-molecule microarray, 635 nm fluorescence, primary screen (AID 1104).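 Further: score merges 667 nm emission intensity with spot signal to noise over triplicate slides.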 Conditions: EGFR binding, higher = more signal.
For assay [8], the target named is Follistatin-related protein 3 (Homo sapiens) (UniProt O95633). The experiment in a line: compounds binding follistatin-related protein 3 – biochemical, small-molecule microarray, 635 nm fluorescence, primary screen (AID 1105).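 Further: score merges emission near 667 nm and signal to noise per printed spot across three slides.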 Conditions: FSTL3 binding, higher = more signal.
Assay [9] addresses Dickkopf-related protein 1 (Homo sapiens) (UniProt O94907). Description: small molecules binding DKK1 protein – biochemical, small-molecule microarray, 635 nm fluorescence scan, primary screen (AID 1106).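 Further: score merges emission near 667 nm with signal to noise over three replicate slides.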 The settings on record: higher = more signal.
For assay [10], the system named is Inhibin beta A chain (activin A). Description: small molecules binding activin A – biochemical, small-molecule microarray, 635 nm fluorescence scan, primary screen (AID 1107).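 Further: mouse activin A protein probed at 4.33 µg/mL on printed slides; score merges bound-protein fluorescence near 667 nm with spot signal-to-noise.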 Conditions: INHBA, higher = more signal.
Assay [11] concerns Human papillomavirus type 1a protein E7 (residues 44-93). Description: small molecules binding HPV E7 44-93 – biochemical, small-molecule microarray, residues 44-93, 635 nm fluorescence, primary screen (AID 1108).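 Further: E7 fragment applied at 1 µg/mL in TBST for 1 h at 4 C; score combines spot fluorescence with its signal to noise ratio.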 Conditions: fluorescence 635 nm, higher = more signal.
Assay [12] can be described thus: hepatitis C replication reporter changes, two-sided – Huh7 cells, luciferase reporter, HCV replication inhibitor project, primary screen (AID 1109).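 Further: huh7 hepatoma cells harbouring a luciferase neomycin HCV replicon reporter; luciferase luminescence as measure of HCV replicon replication; test concentration not given here.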 Conditions: Huh7 HCV replicon luciferase reporter, 48 h; higher = more signal. On the technique in general: Reporter assays use an easily measured gene product as a stand-in for the process of interest.
Assay [13] deals with Left-right determination factor 2 (Homo sapiens) (UniProt O00292). Description: small molecules binding LEFTY2 protein – biochemical, small-molecule microarray, 635 nm fluorescence scan, primary screen (AID 1110). Conditions: higher = more signal.
The target of assay [14] is Calmodulin-1 (Homo sapiens) (UniProt P0DP23). Description: small molecules binding calmodulin-1 with EGTA – biochemical, small-molecule microarray, Cy5-labelled CALM1, profiling panel (AID 1111).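 Further: labelled calmodulin applied in Tris saline Tween buffer holding calcium plus EGTA and DTT.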 Conditions: Cy5-CALM1 binding fluorescence, higher = more signal.
Assay [15] shares this target. The experiment in a line: small molecules binding Ca-loaded calmodulin-1 – biochemical, small-molecule microarray, Cy5-labelled CALM1, plus calcium, artefact control for SMM control-protein annotation, profiling panel (AID 1112).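 Further: score merges spot fluorescence with signal to noise from triplicate slides.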 Conditions: Cy5-CALM1 binding fluorescence, higher = more signal.
The nature of assay [16]: probe aWnt5a binding to arrayed compounds – biochemical, biotinylated probe, 635/667 nm fluorescence, primary screen (AID 1113).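 Further: score merges 667 nm fluorescence intensity with signal-to-noise per printed feature.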 Conditions: small-molecule microarray, higher = more signal.
The nature of assay [17]: probe aShh binding to arrayed compounds – biochemical, biotinylated probe, 635/667 nm fluorescence, primary screen (AID 1114).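 Further: probe is biotin-labelled aShh protein from a stem cell growth factor screen; measures binding of labelled protein to compounds printed on the slide; score merges feature fluorescence at 667 nm with signal-to-noise.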 Conditions: small-molecule microarray, higher = more signal.
A short description of assay [18]: probe aNog binding to arrayed compounds – biochemical, biotinylated probe, 635/667 nm fluorescence, primary screen (AID 1115).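 Further: probe is biotinylated aNog protein used at 0.15 µg/mL for 1 h at 4 C; z-score combines 667 nm fluorescence of each spot with its signal to noise.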 The settings on record: small-molecule microarray, higher = more signal.
The target of assay [19] is Torsin-1A-interacting protein 1 (Homo sapiens) (UniProt Q5JTV8). Description: compound microarray binding of lysate hLAP1 – cell lysate, small-molecule microarray, COS7 lysate, 635/667 nm fluorescence, primary screen (AID 1116). Conditions: 635 nm fluorescence, higher = more signal.
The target of assay [20] is Alpha-bungarotoxin (Bungarus multicinctus) (UniProt P60615). The experiment in a line: compounds binding labelled alpha-BTX control protein – biochemical, small-molecule microarray, Alexa647 label, 635/667 nm fluorescence, artefact control for SMM control protein annotation, profiling panel (AID 1117). Conditions: alpha-BTX-A647 binding fluorescence, higher = more signal.

Active and inactive are the calls of the source.

Torsin-1A-interacting protein 1 (Homo sapiens), sequence (Q5JTV8 whole entry, looked up): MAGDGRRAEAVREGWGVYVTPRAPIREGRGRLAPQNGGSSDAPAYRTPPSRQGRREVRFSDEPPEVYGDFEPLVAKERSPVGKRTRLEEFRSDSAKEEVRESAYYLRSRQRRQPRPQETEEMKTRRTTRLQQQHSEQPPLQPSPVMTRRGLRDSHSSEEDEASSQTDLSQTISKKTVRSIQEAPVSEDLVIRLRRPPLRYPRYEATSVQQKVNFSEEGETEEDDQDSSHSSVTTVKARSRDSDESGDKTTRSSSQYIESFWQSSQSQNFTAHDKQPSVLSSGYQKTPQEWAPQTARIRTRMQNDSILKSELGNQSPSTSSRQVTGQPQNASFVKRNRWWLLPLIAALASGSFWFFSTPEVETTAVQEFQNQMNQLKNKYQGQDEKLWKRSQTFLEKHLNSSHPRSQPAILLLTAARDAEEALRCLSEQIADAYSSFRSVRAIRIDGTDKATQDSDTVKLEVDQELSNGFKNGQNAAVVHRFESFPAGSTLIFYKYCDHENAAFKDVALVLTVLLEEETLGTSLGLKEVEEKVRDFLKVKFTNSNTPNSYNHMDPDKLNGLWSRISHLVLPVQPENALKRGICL
Follistatin-related protein 3 (Homo sapiens), sequence (O95633 whole entry, looked up): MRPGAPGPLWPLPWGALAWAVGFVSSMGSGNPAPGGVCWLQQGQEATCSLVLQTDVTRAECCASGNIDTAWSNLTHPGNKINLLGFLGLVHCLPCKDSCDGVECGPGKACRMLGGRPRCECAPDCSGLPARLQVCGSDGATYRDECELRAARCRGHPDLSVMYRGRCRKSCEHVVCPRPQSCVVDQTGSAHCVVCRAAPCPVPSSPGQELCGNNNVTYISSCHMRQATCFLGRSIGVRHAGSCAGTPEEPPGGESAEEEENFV
Fibroblast growth factor 10 (Homo sapiens), sequence (O15520 whole entry, looked up): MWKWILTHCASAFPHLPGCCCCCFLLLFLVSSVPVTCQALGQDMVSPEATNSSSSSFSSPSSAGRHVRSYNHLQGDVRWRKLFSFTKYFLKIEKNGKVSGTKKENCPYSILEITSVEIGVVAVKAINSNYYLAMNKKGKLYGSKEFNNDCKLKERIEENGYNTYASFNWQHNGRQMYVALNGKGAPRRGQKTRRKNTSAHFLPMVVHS
Alpha-bungarotoxin (Bungarus multicinctus), sequence (P60615 whole entry, looked up): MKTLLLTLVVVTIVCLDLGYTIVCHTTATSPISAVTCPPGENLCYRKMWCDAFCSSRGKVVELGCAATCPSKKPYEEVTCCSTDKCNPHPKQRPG
Epidermal growth factor receptor (Homo sapiens), sequence (P00533 whole entry, looked up): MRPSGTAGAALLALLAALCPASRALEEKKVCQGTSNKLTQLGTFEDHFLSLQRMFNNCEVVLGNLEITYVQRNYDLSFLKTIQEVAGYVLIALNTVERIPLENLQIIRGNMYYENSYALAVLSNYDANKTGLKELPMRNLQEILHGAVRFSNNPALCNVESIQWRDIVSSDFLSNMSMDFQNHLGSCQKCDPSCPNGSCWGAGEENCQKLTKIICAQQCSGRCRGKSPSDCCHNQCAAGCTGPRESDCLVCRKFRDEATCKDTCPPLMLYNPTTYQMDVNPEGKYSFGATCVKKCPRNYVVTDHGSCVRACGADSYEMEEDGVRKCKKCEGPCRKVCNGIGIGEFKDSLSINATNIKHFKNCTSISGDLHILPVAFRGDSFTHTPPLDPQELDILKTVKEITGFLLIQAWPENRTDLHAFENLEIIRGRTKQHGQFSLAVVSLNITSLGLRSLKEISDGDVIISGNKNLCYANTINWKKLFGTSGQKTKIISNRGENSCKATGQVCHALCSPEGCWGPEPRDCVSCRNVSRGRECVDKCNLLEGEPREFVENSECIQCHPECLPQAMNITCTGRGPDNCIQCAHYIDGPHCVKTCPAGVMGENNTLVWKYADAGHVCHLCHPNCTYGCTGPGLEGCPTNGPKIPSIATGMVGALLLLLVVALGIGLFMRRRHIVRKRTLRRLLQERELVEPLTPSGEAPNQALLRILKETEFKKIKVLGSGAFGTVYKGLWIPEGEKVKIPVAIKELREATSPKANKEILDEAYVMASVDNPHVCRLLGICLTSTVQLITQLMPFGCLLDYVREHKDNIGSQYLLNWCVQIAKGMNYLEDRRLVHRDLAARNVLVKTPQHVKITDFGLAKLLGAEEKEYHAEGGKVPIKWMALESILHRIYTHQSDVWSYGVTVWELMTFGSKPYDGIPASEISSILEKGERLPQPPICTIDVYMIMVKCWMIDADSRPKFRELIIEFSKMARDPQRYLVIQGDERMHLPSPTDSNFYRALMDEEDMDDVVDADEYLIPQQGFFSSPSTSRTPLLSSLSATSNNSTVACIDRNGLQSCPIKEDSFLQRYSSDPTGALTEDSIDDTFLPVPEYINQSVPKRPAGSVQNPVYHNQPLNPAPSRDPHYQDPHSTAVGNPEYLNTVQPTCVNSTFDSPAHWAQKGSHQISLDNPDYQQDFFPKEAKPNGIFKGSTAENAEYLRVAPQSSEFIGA
Dickkopf-related protein 1 (Homo sapiens), sequence (O94907 whole entry, looked up): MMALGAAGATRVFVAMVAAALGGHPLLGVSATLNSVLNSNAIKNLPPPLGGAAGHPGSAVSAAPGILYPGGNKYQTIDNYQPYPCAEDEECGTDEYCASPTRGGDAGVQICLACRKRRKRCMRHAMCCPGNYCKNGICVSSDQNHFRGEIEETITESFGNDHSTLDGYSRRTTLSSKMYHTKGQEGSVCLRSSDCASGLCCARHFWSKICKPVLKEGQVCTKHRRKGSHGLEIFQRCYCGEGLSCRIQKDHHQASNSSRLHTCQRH
Left-right determination factor 2 (Homo sapiens), sequence (O00292 whole entry, looked up): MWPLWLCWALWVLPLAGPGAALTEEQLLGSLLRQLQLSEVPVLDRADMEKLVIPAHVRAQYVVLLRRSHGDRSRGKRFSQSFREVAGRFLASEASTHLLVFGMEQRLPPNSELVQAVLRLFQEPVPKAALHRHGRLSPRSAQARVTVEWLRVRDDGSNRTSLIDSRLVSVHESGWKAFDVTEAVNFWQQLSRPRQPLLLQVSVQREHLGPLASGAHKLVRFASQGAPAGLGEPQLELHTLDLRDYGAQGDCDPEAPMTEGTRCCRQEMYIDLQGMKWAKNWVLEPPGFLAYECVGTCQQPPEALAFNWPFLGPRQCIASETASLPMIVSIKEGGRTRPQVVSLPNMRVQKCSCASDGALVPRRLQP

For `CCN1C(=O)[C@H]2[C@H]3[C@H](O)[C@H](O)CC(=NO[C@@H]4O[C@H](CO)[C@@H](O)[C@H](O)[C@H]4O)[C@@H]3CC[C@H]2C1=O`, the composite z-score in assay [1] is 0.562; in [2], -0.291; in assay [3] it was -0.233; in [5], -0.584; in [6], -1.42; in assay [7] it was -0.831. For the same molecule, the composite z-score in assay [8] is -0.534; in assay [9], -0.0655; in assay [10], 0.613; in assay [11], -2.4; in [13] it was -0.251; in assay [14], -0.665. Also, the composite z-score in [15] is -0.813; in assay [16], -0.18; in [17], -0.545; in [18], -0.1; in assay [19], -0.442; in [20] it was -0.479. Also, the z-score in assay [4] was -0.448 (inactive); in [12] it was 0.26.
Regarding `COC(=O)[C@]1(CO)N=C(c2ccc(OCCCO)cc2)O[C@@H]1c1ccccc1N=[N+]=[N-]`, the composite z-score in assay [1] is 0.428; in assay [2], 0.341; in assay [3], 0.194; in assay [5] it was 1.36; in [6], 0.521; in assay [7] it was 0.384. In addition, the composite z-score in assay [8] is 0.393; in [9], 0.356; in assay [10] it was 0.653; in assay [11], 0.812; in [13], 0.274; in assay [14], -0.323. For the same molecule, the composite z-score in assay [15] is -0.629; in assay [16] it was 0.0189; in [17], -0.226; in assay [18], -0.215; in assay [19], 1.6; in assay [20], -0.0978. Further, the z-score in [4] was -0.121 (inactive); in assay [12], 0.411.
For the molecule `CC(CCC(=O)OC[C@H]1O[C@H](C#Cc2ccccc2)C=C[C@@H]1Oc1ccc(C)cc1)=NOC[C@@H](O)[C@H]1O[C@@H]2OC(C)(C)O[C@@H]2[C@H]1O`, the composite z-score in [1] is 0.373; in assay [2], -0.339; in assay [3], -0.505; in assay [5] it was -0.369; in assay [6] it was -0.579; in assay [7] it was -1.03. Also, the composite z-score in [8] is -0.638; in [9], -0.335; in assay [10], 0.302; in [11], -0.263; in assay [13], -0.15; in [14] it was -0.873. The composite z-score in [15] is 0.0923; in assay [16], -0.18; in [17] it was -0.439; in [18], -0.118; in assay [19], 0.416; in [20] it was -0.469. Also, the results for the z-score in [4] and in assay [12] were 0.29 (inactive) and -1.13, respectively.
For the molecule `C=CC[C@@H]1C=C[C@H](ON=C2c3cc(OC)ccc3O[C@H](c3cccc(OC)c3)[C@H]2O)[C@@H](CO)O1`, the composite z-score in [1] was 0.0678; in assay [2], -0.403; in [3], -0.626; in assay [5], 0.0385; in assay [6], -0.325; in assay [7], 0.379. For the same molecule, the composite z-score in assay [8] was 0.0069; in assay [9], 0.26; in [10], -0.0002; in assay [11], -0.208; in assay [13], 0.194; in assay [14] it was -0.569. Moreover, the composite z-score in assay [15] is -0.319; in assay [16] it was -0.175; in assay [17], -0.288; in assay [18] it was 0.151; in [19], -0.103; in assay [20], 1.42. Moreover, the z-score was -0.766 (inactive) in assay [4] and -0.892 in assay [12].
Take `CO[C@@H]1COC(=O)CC=C[C@@H](C)[C@@H]2C=C[C@H](O)[C@@H](COC(=O)[C@H](C)NC(=O)CC=C[C@H]1C)O2`: the composite z-score in assay [1] was 1.46; in assay [2], -0.308; in assay [3], -1.09; in assay [5], 0.441; in assay [6] it was 0.674; in assay [7], 1.04. Also, the composite z-score in assay [8] is 1.03; in [9], 1.28; in [10], 0.578; in [11] it was -1.68; in [13], 0.433; in [14] it was -1.52. Also, the composite z-score is -1.99 in assay [15]; -0.103 in assay [16]; -0.0035 in [17]; -0.466 in assay [18]; -0.0424 in assay [19]; 0.304 in assay [20]. The z-score in assay [4] was -1.09 (inactive); in assay [12], -2.12.
Take `COCCNC(=O)OCC1CCCC2(CC(OC(=O)NCCc3ccc(F)cc3)CC(CCC(=O)N[C@@H](C)C(=O)OC)O2)O1` (stereo not given in full): the composite z-score in assay [1] was 1.16; in [2], -0.115; in assay [3], -0.273; in [5], 0.842; in [6] it was 1.26; in assay [7], 0.601. In addition, the composite z-score in [8] was 1.22; in assay [9], 0.932; in assay [10], 0.415; in [11], 1.37; in [13], 1.02; in [14], -0.104. For the same molecule, the composite z-score in assay [15] is -0.685; in assay [16] it was -0.0643; in assay [17], -0.0035; in assay [18], -0.0827; in assay [19] it was 0.0096; in [20] it was 0.429. Besides, the z-score in [4] was -1.09 (inactive); in [12], -0.376.
